GalR3 antagonist: antagonists of human GalR3 | O60755 | HEK293 GalR3-CNG cAMP membrane potential fluorescence; galR3 body fused to GalR1 C-terminus | inhibition, % at 3 µM | hit rate 0.44% among 360,000 | AID 651719;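 active means inhibition above the screen-wide average plus 3 SD, cut at about 13% in these data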;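 further: forskolin and galanin both at EC90 stimulate the cells; cAMP rise reported by CNG channel membrane potential dye signal; 0% = forskolin plus galanin with DMSO and 100% = forskolin alone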
Target sequence (O60755 1-299 limits assumed): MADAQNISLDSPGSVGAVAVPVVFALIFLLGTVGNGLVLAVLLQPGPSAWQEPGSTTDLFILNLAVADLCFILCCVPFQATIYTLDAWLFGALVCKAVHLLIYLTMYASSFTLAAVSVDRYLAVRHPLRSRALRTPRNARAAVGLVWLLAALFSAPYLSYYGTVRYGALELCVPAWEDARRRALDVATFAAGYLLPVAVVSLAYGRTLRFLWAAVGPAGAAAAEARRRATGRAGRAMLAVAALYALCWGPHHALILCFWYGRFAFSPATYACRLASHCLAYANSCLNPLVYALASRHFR
Hsp70 act: switches on Hsp70 transcription. HeLa Hsp70 promoter luciferase reporter, luminescence; scaled: vehicle 0, proteasome-inhibitor control 100%. activation, % at 10 µM. hit rate 0.04% among 200,000;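 active means activation above the mean across all tested compounds plus 3 SD, cutoff set per campaign, cut at about 5.5% in these data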;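 further: 100% = MG132 at 30 µM as the positive control and 0% = DMSO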
FXN GAA850 act: increases GAA850 frataxin promoter reporter activity | HEK293 lucGAA850 FXN promoter luciferase reporter, 24 h; percent of 10 µM SAHA response | activation, % at 6 µM | hit rate 0.56% among 360,000 | AID 540364;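 active means activation above the average of all compounds screened plus 3 SD, cutoff fixed separately per campaign, cut at about 7.5% in these data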;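 further: 0% = DMSO wells and 100% = 10 µM SAHA wells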
HIF act: HIF pathway transcriptional activation; AID 1910; hit rate 0.32% among 300,000; U2OS HRE-luciferase reporter, luminescence; normalized: DMSO 0%, desferrioxamine 100%; activation, % at 7.5 µM (by protocol);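 active means mean activation of at least 10% of the iron chelator positive control signal, with at least half of replicates also reaching 10%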
SMARCA2 activ: activators of SMARCA2 function | MG213 cells, MMTV-luciferase reporter, dexamethasone, overnight | activation, % at 9.1 µM | hit rate 1% among 370,000; in the data active means activation above about 7.8%;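 further: 0% = vehicle wells and 100% = reference activator wells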
* hit, by the source's call; nt = not tested or not shown. Rows were chosen to be rich in hits. Some 2.2% of all compounds tested hit in one or more screens of this group.

SMILES | GalR3 antagonist | Hsp70 act | FXN GAA850 act | HIF act | SMARCA2 activ
CCCCCCn1nc(C(=O)Nc2nc3c(s2)CCCC3)c2ccccc2c1=O | 0 | 0 | 0 | 10* | -1
Cc1ccccc1CN1CCN(S(C)(=O)=O)CC1 | -6 | 0 | 0 | 0 | 1
N#C/C(=C\c1cccnc1)c1nc2ccccc2[nH]1 | 2 | nt | -1 | 0 | 7
CCN(CCCNC(=O)CCNC(=O)Cn1ccc2ccccc2c1=O)c1ccccc1 | 2 | 0 | 0 | 32* | 1
CCOC(=O)c1[nH]c(C)c(C(=O)O)c1C | nt | 0 | nt | nt | nt
CCCCCCCCN1C(=O)[C@@H](CC(=O)NCC2CCCCC2)C[C@@]2(C(=O)OC)C1=C[C@H](COCc1ccccc1)O[C@@H]2C | nt | nt | nt | nt | -2
COc1ccccc1OCc1nnc(SCC(=O)NCc2ccco2)n1-c1ccccc1 | -5 | 0 | -1 | 423* | -2
O=C(Nc1ccc(F)cc1F)c1cc(-c2ccc(Cl)cc2)nc2ccccc12 | nt | nt | nt | nt | 0
CCc1ccc2[nH]c(=O)c(C(c3nnnn3Cc3ccc(OC)cc3)N3CCOCC3)cc2c1 (stereo not given) | -5 | 0 | 3 | 0 | -1
COc1ccc2oc(C(=O)OCC(=O)N3CCC(C)CC3)c(C)c2c1 | 0 | nt | 3 | 0 | -2
CCCNC(=O)c1csc2c1CCCCC2 | 3 | 0 | 2 | 0 | -1
Nc1ccccc1SC(CC(=O)c1ccccc1)c1ccc([N+](=O)[O-])cc1 (stereo not given) | -3 | nt | 8.0* | nt | -1
CC(=O)Nc1ccc(NC(=O)c2ccc(CN3CCc4ccccc4C3)cc2)cc1 | -10 | nt | 3 | -1 | -2
COc1ccc(N2CCN(C(=O)COc3ccc4c(C)c(C)c(=O)oc4c3C)CC2)cc1 | nt | nt | 2 | 51* | nt
C=CCn1c(C)cc(C(=O)Cn2nc(C(=O)O)c3ccccc3c2=O)c1C | 0 | 0 | 4 | -1 | 7.9*
CCN(CC)c1ccc(/C=N/Nc2nc(C)cc(=O)[nH]2)c(O)c1 | -6 | 0 | -13 | 57* | -4
Cc1ccc(C(=O)Nc2nc3ccc(S(C)(=O)=O)cc3s2)o1 | -2 | 1 | 5 | 1 | 1
Cc1ccc(C(=O)NCc2ccc3c(c2)OCO3)o1 | -4 | nt | 3 | -11 | -1
CC(C)(C)OC(=O)n1ccc2ccc(-c3ccc4cc[nH]c4c3)cc21 | nt | nt | nt | nt | 2
N=c1n(CCN2CCCCC2)c2ccccc2n1CC(=O)c1cccc([N+](=O)[O-])c1 | -14 | nt | 2 | 0 | 8.6*
CN(Cc1ccccc1Cl)C(=O)CN1C(=O)C2(OCCCO2)c2ccccc21 | nt | nt | nt | nt | -3
CC(=NNC(=O)c1ccncc1)c1cccc(Cl)c1 | 0 | nt | 2 | nt | -1
COC(=O)C(C[N+](=O)[O-])C1=C(O)CC(C)(C)CC1=O (stereo not given) | nt | nt | nt | nt | -2
O=C(N/N=C/c1ccccc1O)c1cccc(C(F)(F)F)c1 | 0 | 0 | -8 | 41* | -3
Cc1cccc(NC(=O)COc2cccc3c2CCN(C)C3=O)c1C | 1 | 0 | -3 | 9.8* | -2
SMILES | GalR3 antagonist | Hsp70 act | FXN GAA850 act | HIF act | SMARCA2 activ
O=C(Nc1ccc(-c2nc3ccccc3[nH]2)cc1)c1ccco1 | nt | 0 | 8.6* | 2 | nt
CC(C)CN1C(=O)[C@@]2(CC(=O)N(C)C2c2ccccc2)c2cc(-n3cc(CO)nn3)ccc21 (stereo not given in full) | nt | nt | nt | nt | -3
CCOC(=O)/C(=C/C=C1\Sc2cc(C)c(C)cc2N1CC)C(C)=O | -1 | 0 | 2 | 0 | 0
O=C1N2Cc3ccccc3C2CS(=O)(=O)N1Cc1ccccc1 (stereo not given) | nt | nt | nt | nt | -2
O=C(Nc1nc(-c2ccccn2)cs1)c1ccc(S(=O)(=O)N2CCCCC2)cc1 | nt | nt | nt | 16* | nt
Cc1sc2ncnc(NCC3CCCO3)c2c1C (stereo not given) | -4 | 0 | -1 | 0 | -2
CN(Cc1ccccc1)C1=CC(=[N+]2CCCCC2)CC(C)(C)C1 | 42* | nt | -9 | 2 | -8
COCCCNC(=S)Nc1ccc(OC(F)F)cc1C | -5 | 0 | 1 | -1 | -3
CC[C@@]1(O)C(=O)OCc2c1cc1n(c2=O)Cc2cc3c(N)cccc3nc2-1 | -6 | nt | -12 | 17* | -7
CC(C)c1onc(C(=O)Nc2sc3c(c2C#N)CCC3)c1[N+](=O)[O-] | -5 | 0 | 0 | 191* | 2
O=[N+]([O-])c1cc2cccnc2c2ncccc12 | -2 | nt | -1 | 1 | -3
CCN(CC)c1ccc(/C=N/NC(=O)c2c(Cl)cnn2C)c(O)c1 | -1 | 0 | -10 | 15* | 0
O=C(CC1Oc2ccccc2NC1=O)NCc1ccccc1 (stereo not given) | -1 | 0 | 0 | nt | -2
CCN(CC)c1ccc(/C=N/NC(=O)CNC(=O)C2COc3ccccc3O2)c(O)c1 (stereo not given) | -3 | nt | -2 | 19* | -1
O=C(/C=C/c1ccco1)Oc1cc(Br)cc(/C=N/NC(=O)c2ccccc2O)c1 | -3 | 0 | -5 | 97* | -3
O=C(NCc1ccccc1)c1cc(-c2cccs2)on1 | -9 | 0 | 3 | 4 | 0
COc1ccccc1N=Nc1ccc(O)c2ncccc12 | -8 | nt | 1 | 11* | 2
COC(=O)[C@]12C[C@H](CC(=O)N3CCN(C(=O)C4CC4)CC3)C(=O)N(Cc3ccc(Cl)cc3Cl)C1=C[C@H](C(C)C)O[C@@H]2C1CC1 | nt | nt | nt | nt | -2
O=C(CSc1c[nH]c2ccccc12)NCc1ccc2c(c1)OCO2 | nt | 0 | -3 | 44* | -1
ONC=Nc1cccc2nonc12 | -4 | 0 | 0 | 12* | -1
CC1(C)CC(=Cc2ccccc2[N+](=O)[O-])C(=O)c2ccccc21 | -4 | nt | -2 | nt | 7.9*
CCN(CC)CC(C)(C)C(=O)/C=C/c1ccc(/C=C/C(=O)C(C)(C)CN(CC)CC)cc1 | 36* | nt | -16 | nt | -13
Cc1ccc(C(=O)Nc2ncc(Cc3ccc(F)cc3)s2)o1 | -3 | 0 | 0 | 1 | 7.9*
Clc1ccc(-c2nc3ncccn3c2Cl)cc1 | nt | 0 | 13* | 1 | nt
CC(C)C[C@@H]1COc2cc(Br)ccc2S(=O)(=O)N1Cc1cn(Cc2ccc(Br)cc2)nn1 | nt | nt | nt | nt | 0
COc1ccccc1CCn1cnc(-c2ccc(OC)c(OC)c2)c1CC(C)C | -7 | nt | nt | nt | -9
COc1cccc(OCC(O)CN2CCC(CN3C(=O)c4cccc5cccc(c45)C3=O)CC2)c1 (stereo not given) | -9 | 0 | 2 | 0 | 0
Cn1c(-c2nonc2N)nc2ccccc21 | -9 | nt | 2 | 0 | 2
CCOC(=O)c1sc(NC(=O)c2ccc3ncsc3c2)nc1C | 2 | -1 | 3 | 2 | 2
CCCCNc1c(-c2ccc(SC3CCCCC3)cc2)nc2ccccn12 | -9 | nt | 5 | 6 | 7.9*
